A selection: hits, their analogues and other compounds. The true share with any hit is near 2.4%.
D2 antagonist: HTS Assay for Allosteric Antagonists of the Human D2 Dopamine Receptor: Primary Screen for Antagonists | HEK293 TREx D2 cells, calcium flux, dopamine EC80 | hit rate 2% among 340,000 | inhibition, % at 10 µM; in the data active = inhibition above about 30%; inactive = below that, where a call was filed
Target sequence (P14416 whole entry, looked up): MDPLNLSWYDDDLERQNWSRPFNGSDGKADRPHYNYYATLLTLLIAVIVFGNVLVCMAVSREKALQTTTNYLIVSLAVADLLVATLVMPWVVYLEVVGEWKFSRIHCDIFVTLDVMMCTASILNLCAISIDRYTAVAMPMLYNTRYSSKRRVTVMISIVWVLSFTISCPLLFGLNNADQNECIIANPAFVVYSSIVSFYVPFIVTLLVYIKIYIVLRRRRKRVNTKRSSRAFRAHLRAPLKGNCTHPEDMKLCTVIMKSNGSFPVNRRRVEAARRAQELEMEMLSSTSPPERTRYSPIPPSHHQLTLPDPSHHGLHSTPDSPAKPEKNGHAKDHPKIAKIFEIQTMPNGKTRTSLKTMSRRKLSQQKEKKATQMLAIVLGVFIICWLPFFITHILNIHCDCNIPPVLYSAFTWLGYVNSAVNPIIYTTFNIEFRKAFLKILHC
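Read-out: kinetic calcium fluorescence (1 cycle/s) in inducible HEK293 T-REx D2 cells after an EC80 dopamine addition that followed 180 s compound preincubation. Loss of the dopamine response indicates antagonism.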
D2 ag-1: Beta-Arrestin HTS for Positive Allosteric Modulators of the Human D2 Dopamine Receptor: Agonists | D(2) dopamine receptor (Homo sapiens), P14416 | DiscoveRx PathHunter D2 beta-arrestin, luminescence, 90 min; 100% = 57 uM dopamine signal | AID 624465, 2012 | hit rate 0.084% among 360,000 | activation, % (test concentration not listed); in the data active = activation above about 40%; inconclusive = between about 15% and that limit
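Agonist mode: compounds alone added to overnight-plated D2 PathHunter cells for 90 min at 37 C, with 57 uM final dopamine (EC100) defining full response. Beta-arrestin recruitment detected by chemiluminescent reagent, read after 1 h at ambient temperature.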
D2 PAM-1: HTS Assay for Positive Allosteric Modulators of the Human D2 Dopamine Receptor: Primary Screen for Potentiators; potentiation, % at 10 µM; HEK293 T-REx D2, calcium flux, EC20 dopamine potentiation; D(2) dopamine receptor (Homo sapiens), P14416; hit rate 0.34% among 340,000; AID 485347, 2010;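 active = potentiation over 3 SD above the plate norm, cut at about 30% in these data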
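Using a no-wash calcium dye in inducible, force-coupled HEK293 Trex cells expressing D2, we tracked fluorescence each second for 180 s after compound, then for 180 s after EC20 dopamine to detect augmented signalling.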
D2 PAM-2: Beta-Arrestin HTS for Positive Allosteric Modulators of the Human D2 Dopamine Receptor: Potentiators | D(2) dopamine receptor (Homo sapiens), P14416 | DiscoveRx D2 beta-arrestin cells, luminescence, 90 min; 100% = 57 uM dopamine signal | potentiation, % (concentration not given with the values) | hit rate 0.23% among 360,000 | AID 624464, 2012; in the data active = potentiation above about 50%; inconclusive = mostly about 30% to 49%
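PathHunter D2 cells, attached overnight at 37 deg C, received compound in DMSO plus dopamine at EC20 (50 nM final) for 90 min at 37 deg C. Beta-arrestin recruitment was read as luminescence after 1 h with detection reagent at ambient temperature.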
D2 ag-2: HTS Assay for Allosteric Agonists of the Human D2 Dopamine Receptor: Primary Screen for Agonists; AID 485358, 2010; D(2) dopamine receptor (Homo sapiens), P14416; HEK293 T-REx D2 cells, calcium flux agonist mode; activation, % at 2 µM; hit rate 0.53% among 340,000;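 active = activation over 3 SD above normal in the single-dose calcium agonist read, cut at about 30% in these data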
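Tetracycline-induced HEK293 Trex cells with D2 receptor force-coupled to calcium signaling, plated overnight at 30 C and loaded with no-wash calcium dye. Calcium flux read kinetically for 180 s after compound addition; responses flag agonists.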
A number is an active result; n = inactive; u = inconclusive; x = no result shown.

SMILES	D2 antagonist	D2 ag-1	D2 PAM-1	D2 PAM-2	D2 ag-2
Cc1ccc(C(=O)NC(=S)NNC(=O)c2ccc([N+](=O)[O-])cc2)cc1	33	n	n	n	n
COc1ccc(-c2c(-c3ccccc3)c(C(=O)C(=O)NCCCN(C)C)n3ccc4cc(OC)c(OC)cc4c23)cc1OC	48	n	n	n	n
Cc1sc2nc(C3CC3)nc(SCC(=O)N3CCc4ccccc4C3)c2c1C	n	n	n	n	n
CCn1c(=O)c(C(=O)NNC(=O)c2ccccc2F)c(O)c2ccccc21	n	n	n	n	48
OCC1(CCc2ccccc2)CCCN(CCCc2ccccc2)C1 (centres undefined)	76	n	n	n	n
CCCC(OC(=O)CC1Sc2ccccc2NC1=O)C(=O)NCc1ccco1 (centres undefined)	n	n	n	n	n
CCCN(CCC)CCNC(=O)Cn1cnc2sc(C)c(S(=O)(=O)N3CCOCC3)c2c1=O	x	n	x	n	x
COC(=O)c1cc(CNC(=O)c2ccc(S(=O)(=O)N(C)c3ccccc3)cc2)ccc1OC	74	n	n	n	n
COc1ccc2ccccc2c1CN1CCN(C)CC1	40	n	n	n	n
CCN1CCN(CCn2c(=S)[nH]c3ccccc3c2=O)CC1	n	n	n	n	n
COc1ccc2oc(C(=O)OCC(=O)Nc3cccc(S(=O)(=O)N4CCOCC4)c3)c(C)c2c1	n	n	n	n	n
O=C(COc1ccccc1Cl)c1ccc[nH]1	n	n	n	n	n
CC1(C(=O)NS(=O)(=O)c2ccc(Cl)cc2)CCN1C(=O)C1CCCCC1 (centres undefined)	x	n	x	n	x
O=C(NCCN1CCOCC1)c1cc(Sc2ccc(F)cc2F)nc2ccccc12	n	n	x	n	n
CC(C)OC(=O)c1cccnc1N1CCN(c2ccc(F)cc2)CC1	32.7	n	n	n	n
O=C(Nc1ccc(-c2nc3cccnc3s2)cc1)c1ccc(Cl)nc1	n	n	n	n	n
Cc1nc(N2CCOCC2)[nH]c(=O)c1CCC(C)C	n	n	n	n	n
CCOC(=O)C1CCN(c2cc(C)nc3cc(-c4cccc(F)c4)nn23)CC1	n	n	x	n	n
CC(C)OC(=O)c1ccc(N2CCN(c3ccc(F)cc3)CC2)nc1	n	n	n	n	n
Cc1ccc(-c2csc(N3CCN(CCCn4c(-c5ccncc5)nc5ccccc54)CC3)n2)cc1	n	n	n	n	n
Cc1cccc(NC(=S)NNC(=O)CCn2cc(C)cn2)c1	n	n	45	n	n
CCOc1ccc(S(=O)(=O)N2CC(=O)Nc3ccccc32)cc1C#N	n	n	n	n	n
COc1ccc(Cl)cc1NC(=O)CNC(c1ccccc1)c1ccccc1	n	n	n	n	n
COc1ccc(CN2CCN(c3ccccc3OC)CC2)cc1OC	66	n	n	n	n
CC1CCCN(Cc2c(O)ccc3c4c(c(=O)oc23)CCCC4)C1 (centres undefined)	36	n	n	n	n
SMILES	D2 antagonist	D2 ag-1	D2 PAM-1	D2 PAM-2	D2 ag-2
O=Cc1c(Cl)nc2ccccn12	n	n	n	n	n
O=C(Nc1ccc(F)cc1)C(c1ccccc1)N1CCN(S(=O)(=O)c2ccc3ccccc3c2)CC1 (centres undefined)	37	n	n	n	n
Cc1ccc(S(=O)(=O)N(C)/C(=N/S(=O)(=O)c2ccccc2)c2ccccc2)cc1	n	n	n	n	n
Cn1c(=O)c2c(SCC(=O)N3CCCc4ccccc43)nc(C3CC3)nc2n(C)c1=O	35	n	n	n	n
CCOc1ccccc1NC(=O)CCNS(=O)(=O)c1cccc2nonc12	n	n	n	n	n
CCNC(=S)N=Nc1c(O)[nH]c2ccc([N+](=O)[O-])cc12	n	n	n	n	n
COc1ccc(OC)c(NC(=O)C2CCN(S(=O)(=O)c3c(C)noc3C)CC2)c1	n	n	n	n	n
CCOc1ccc(NC(=O)CSc2ncc(-c3ccc(F)cc3)n2Cc2ccco2)cc1	n	n	n	n	n
On1nnc2ccc(C(F)(F)F)cc21	n	n	n	n	n
COc1cccc2cc(C(=O)NCc3ccccc3)c(=N)oc12	n	n	n	n	n
CCCc1cc(=O)n2nc(N3CCC(C(=O)Nc4c(F)c(F)c(F)c(F)c4F)CC3)sc2n1	38	n	n	n	n
CC(C)(C)CC(=O)Nc1ccc(S(=O)(=O)N2CCCC2)cc1	n	n	44	n	n
CCn1ncc(C2=NOC(C(=O)NCc3ccc(OC)cc3)C2)c1C (centres undefined)	n	n	n	n	31
CCN(CC)C(=O)N1CCN(C)CC1	32	n	n	n	n
CC(=O)Oc1ccc(Oc2ccc(-c3noc(C)n3)cc2)cc1	n	n	33	n	n
Cc1nc2cc(-c3ccccc3)nn2c(C)c1CCC(=O)N1CCN(c2ccccn2)CC1	36	x	n	x	n
CCOc1ccc(CNC(=O)c2ccco2)cc1	n	n	n	n	n
Cc1ccnc2c1ccc1c(C)ccnc12	43	n	n	n	n
O=C(CC1SC(N2CCOCC2)=NC1=O)Nc1cc([N+](=O)[O-])ccc1Cl (centres undefined)	54	n	n	n	n
CCC(=O)N(C)C[C@@H]1Oc2cc(Br)ccc2S(=O)(=O)N([C@@H](C)CO)C[C@@H]1C	x	n	x	n	x
CS(=O)(=O)c1nc(S(=O)(=O)c2ccc(Cl)cc2)c(NCc2ccccn2)s1	n	n	30	n	n
CCOC(=O)N1CCN(c2c(NCCc3ccc(OC)c(OC)c3)c(=O)c2=O)CC1	36	n	n	n	n
Cc1ccc(/C=N/NC(=O)c2cccc(S(=O)(=O)Nc3ccccc3Cl)c2)o1	n	n	n	n	n
CCOc1ccc(NC(=O)CN(C)Cc2ccc3c(c2)OCO3)cc1S(=O)(=O)N1CCCC1	58	n	n	n	n
O=C(NC(=S)N1CCN(C/C=C/c2ccccc2)CC1)c1c(F)cccc1F	n	n	n	n	n
CCCCN(C(=O)c1ccc(-c2ccc(Cl)cc2)o1)c1c(N)n(CCC)c(=O)[nH]c1=O	n	n	n	n	n
C=CCN1C(=O)/C(=C/c2ccc(OC(C)=O)c(OCC)c2[N+](=O)[O-])SC1=S	30	n	n	n	n
COC(=O)c1ccc(NC(=O)c2cn(-c3ccccc3)nc2-c2ccncc2)cc1	91	n	n	n	n

Compound activity deposited in PubChem BioAssay by National Center for Advancing Translational Sciences (NCATS).
